Data from PubChem BioAssay (NCI).
About 83,000 compounds went through this panel and 20% of them were active in at least one assay; those are over-represented in the sample as a whole.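 For each line, cells grew in 96-well plates with the test compound present at a single concentration for 48 hours.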 The source made the active and inactive calls. Rule for the calls: active = growth percent below 10; inactive = the rest.

Test system: HL-60(TB) leukemia
Assay: NCI-60 one-dose screen, 48 h (100 = growth as untreated, 0 = no growth, -100 = all killed)
Conditions: 10 µM unless noted

Compound | growth
Cc1cc(C(=O)c2ccccc2)c(C)c2c1[nH]c1ccc(Cl)cc12 | 1.08% (active)
OC[C@@H](O)C(O[C@@H]1O[C@H](CO)[C@H](O)[C@H](O)[C@H]1O)[C@H](O)[C@@H](O)CO (stereo not given in full) | 94.9% (inactive)
O=C1C=C[C@]2(C[C@@H](c3cccc(C(F)(F)F)c3)O[C@@H](c3cccc(C(F)(F)F)c3)O2)O1 | 8.74% (active)
O/N=C1\CCC2CCCCC2C1 (stereo not given) | 98.8% (inactive)
O=c1[nH]c2c3ccncc3cc(-c3cccc(Cl)c3)c2c2cnccc12 | 17.6% (inactive)
CCCCCCCCCCCCCCCC1=NC(C)(C)CN1C(C)C | -62.9% (active)
COC(=O)Nc1nc2ccc(C(=O)c3ccc(F)cc3)cc2[nH]1 | -70.4% (active)
COc1ccc2nc(-c3cc(-c4cc(OC)c(OC)c(OC)c4)n[nH]3)[nH]c2c1 | -38.7% (active)
COc1cc(-c2ccc(-c3ccc(C(=N)N)nc3)s2)cc(OC)c1OC | -40.6% (active)
CC(C)OC(=O)c1cc(NC(=S)OC(C)C)ccc1Cl | 86.2% (inactive)
COc1cc(-c2nc3cc(Cl)c(Cl)cc3[nH]2)ccc1OCC(=O)N=Nc1c(O)[nH]c2ccc(Cl)cc12 | -32.7% (active)
C=C1C(=O)O[C@H]2[C@H]1CC/C(COC(=O)CCCCCCCCC(=O)OC/C1=C/CC[C@@]3(C)O[C@H]3[C@H]3OC(=O)C(=C)[C@@H]3CC1)=C\CC[C@@]1(C)O[C@@H]21 | -32.8% (active)
CC(=O)c1c[nH]c2ccccc12 | 114% (inactive)
COc1c(Cl)ccc2c(-c3nc4cc(Cl)c(F)cc4s3)cc(=O)oc12 | -18.1% (active)
CN(C)c1nc(-c2ccco2)n2nc(-c3ccco3)cc2n1 | 97.3% (inactive)
Nc1ccc(S(=O)(=O)c2ccc(NO)cc2)cc1 | 107% (inactive)
N#Cc1nc(-c2ccccc2)oc1S(=O)(=O)N1CCN(c2ccc(F)cc2)CC1 | 28.1% (inactive)
CCOC(=O)c1csc(NC(=O)COc2ccc(/C=C3\Oc4ccccc4C3=O)cc2)n1 | 7.24% (active)
Cc1ccc(NC(=O)Cc2ccc(/C=C/C(=O)c3ncc[nH]3)cc2)cc1 | 27.5% (inactive)
NC(=O)c1cccc(N2Cc3ccccc3OC3=C2C(=O)c2c(O)ccc(O)c2C3=O)c1 | -46.3% (active)

Compound | growth
CCOC(=O)Cc1csc2nc(-c3ccccc3)nn12 | 53% (inactive)
O=C1c2cc3c(cc2-c2c1c1ccc(F)cc1c(=O)n2CCCNCCO)OCO3 | -58.1% (active)
Nc1nc(N)c2c(n1)NC(c1ccc(Cl)cc1)C1CCc3ccccc3C1=N2 (stereo not given) | 13.5% (inactive)
COc1ccc(CCN2COc3c([C@@H](C)CCC=C(C)C)ccc(C)c3C2)cc1OC | 29.1% (inactive)
O=S(=O)(O)c1ccc(N/N=C/c2ccccc2Cl)cc1 | 101% (inactive)
O=[N+]([O-])c1ccc(O)cc1Br | 99.9% (inactive)
N#Cc1c(N)nc(Nc2nc3ccccc3[nH]2)nc1-c1ccc(Cl)cc1 | 106% (inactive)
Cc1cn(-c2cc(NC(=O)c3cccc(C#Cc4cccc5[nH]nc(N)c45)c3)cc(C(F)(F)F)c2)cn1 | 12.5% (inactive)
Cc1ccc(-c2[nH][nH]c(=O)c2-c2nc3ccccc3s2)cc1 | 101% (inactive)
Cc1cc(CO)c(O)c(CO)c1 | 80.5% (inactive)
O=C(NC(=S)NNC(=S)NNc1ccccc1)c1ccccc1 | 0.166% (active)
CNC=O | 89.6% (inactive)
Clc1ccc(-c2nc(-c3cccs3)cn3ccnc23)cc1 | 98.8% (inactive)
Cc1ccc(Oc2c(/C=N/NC(=O)Cn3c(=O)sc4ccccc43)c(C)nn2-c2ccccc2)cc1 | 4.2% (active)
CN1CCN(Cc2ccc(NC(=O)c3cncc(C#Cc4cnc(N)cc4C#N)c3)cc2C(F)(F)F)CC1 | 4.46% (active)
S=C1CCCCCN1 | 107% (inactive)
CCOC(=O)c1c(Cl)c2c(n1Cc1cc(OC)cc(OC)c1)-c1oncc1CCC2 | 0.728% (active)
CCN(CC)CCNc1c(C)cc(CO)c(Cl)c1C | 107% (inactive)
Cc1sc2c(c1C)c(=O)nc1c(-c3nc(-c4ccccc4)cs3)n[nH]n12 | 94.1% (inactive)
O=C(Nc1ccncc1)C(=O)c1cn(S(=O)(=O)c2cccc3ccccc23)c2ccccc12 | 64% (inactive)
